Results reported in PubChem BioAssay (NCATS).
Records with an inconclusive call do not appear. Active and inactive are the calls of the source. Calls follow the shape of the full dose curve.

Target: Atrial natriuretic peptide receptor 1 (Homo sapiens) (UniProt P16066)
Assay: Natriuretic polypeptide receptor (hNpr1) antagonism - Pilot CMLD screen (AID 1347052)
Conditions: HEK293 hNpr1 GloSensor cGMP luminescence, ANP-stimulated; series mostly up to 9.22 µM
Description: In order to identify small molecular compounds that inhibit the hNpr1 receptor we developed a high-throughput assay to measure inhibition of the guanylate cyclase activity of the receptor. cGMP production was measured using a circular permutated Firefly luciferase (FLuc) enzyme functionally linked to the cGMP binding domain of human phosphodiesterase 5 (GloSensor technology pGS-40F, (Fan, F. et al. 2008). The cGMP-sensor was expressed in human embryonic kidney 293 (HEK-293) cells and FLuc activity was measured after stimulation with hNrp agonist peptide. hNrp agonists activates the receptor's associated guanylyl cyclase (GC) domain producing cGMP which then binds to the GloSensor resulting in FLuc activation, the enzymatic activity of which can be measured as bioluminescence with addition of luciferin substrate.
This assay was initially piloted by testing with a small library of specialty compounds.
PROTOCOL TABLES (as described by Inglese J, Shamu CE and Guy RK. 2007)
SEQUENCE No. (e.g., 1, 2, 3, etc.); […] (e.g., Cells, Incubation, Reagent, etc.); VALUE and DESCRIPTION.
1. Cells. Seed 1500 HEK293 cGMP-sensor cells expressing hNpr1 per well in 4uL into Greiner 1536-well white/solid bottom high base, tissue culture-treated plates.
2. Incubation. Incubate plated cells at 37C in 5% CO2, 95% RH overnight.
3. Reagent. Add 1uL per well GloSensor reagent from Promega (2% final concentration) or CO2 independent media vehicle control to respective columns of Greiner 1536-well plates.
4. Incubation. Incubate plated cells at room temperature for 2 h, protect from light.
5. Compounds. Library compounds and A-71915 control added at 23 nL per well, transferred by Pin Tool.
6. Incubation. Incubate plated cells for 30 min. at room temperature, protect from light.
7. Detector. GloSensor baseline pre-read luminescence measured using CCD-based camera (Viewlux).
8. Compound. Add 1uL of hNppA peptide to 0.1 nM final concentration to stimulate hNpr1 or CO2 independent media as vehicle control.
9. Incubation. Incubate treated cells at room temperature for 20 min., protect from light.
10. Detector. GloSensor post-hNppA luminescence measured using CCD-based camera (Viewlux).
NOTES (numbers refer to Sequence numbers above)
1. HEK293 cells expressing hNpr1 and GIP/pGS-40F grown to 85-95% confluence (48-72 h) in T175 culture flasks (CO2 independent media supplemented with 10% FBS, 1% Pen/Strep antibiotics and 1 ug/mL puromycin). Trypsinize and harvest cells from T175 culture flasks and filter through 40 um cell strainer. Cells counted with Invitrogen Countess (30,000,000 - 50,000,000 cells/flask). Cells diluted to a final concentration of 375 cells/uL in CO2 independent media and a Millipore multidrop used to dispense 1500 cells per well (4uL/well) into 13 1536-well Greiner White/Solid bottom, high base tissue-culture treated (TC) plates and one Aurora 1536-well Black/Clear bottom, low base, TC plate (for visual inspection of cell health throughout the duration of the assay).
2. Cells incubated overnight at ambient temperature, 24 h. at 37C in 95% RH incubator protected from light, covered with metal lid with gas-exchange holes.
3. Prepare GloSensor Reagent (Promega): Reconstitute GloSensor luciferase substrate by adding 8.2mL Hepes buffer to 250mg substrate, mix well, protect from light and stored at -80C. Prepare a fresh 12% GloSensor solution in CO2 independent supplemented plating media (see above). Mix well and store at ambient temperature, protected from light. 1uL 12% GloSensor Luciferase Reagent added (2% final concentration) to respective columns of 13 x 1536-well Greiner plate with BioRaptr, 1uL CO2 independent plating media added to respective columns as vehicle control with BioRaptr.
4. Cells incubated for 2 h. at ambient temperature, protected from light with metal lid with gas-exchange holes.
5. A-71915 stock solution prepared (10 mM in DMSO). […]
Potency is read from the fitted curve at half-maximal effect.

Sequence of Atrial natriuretic peptide receptor 1 (Homo sapiens) (P16066 whole entry, looked up): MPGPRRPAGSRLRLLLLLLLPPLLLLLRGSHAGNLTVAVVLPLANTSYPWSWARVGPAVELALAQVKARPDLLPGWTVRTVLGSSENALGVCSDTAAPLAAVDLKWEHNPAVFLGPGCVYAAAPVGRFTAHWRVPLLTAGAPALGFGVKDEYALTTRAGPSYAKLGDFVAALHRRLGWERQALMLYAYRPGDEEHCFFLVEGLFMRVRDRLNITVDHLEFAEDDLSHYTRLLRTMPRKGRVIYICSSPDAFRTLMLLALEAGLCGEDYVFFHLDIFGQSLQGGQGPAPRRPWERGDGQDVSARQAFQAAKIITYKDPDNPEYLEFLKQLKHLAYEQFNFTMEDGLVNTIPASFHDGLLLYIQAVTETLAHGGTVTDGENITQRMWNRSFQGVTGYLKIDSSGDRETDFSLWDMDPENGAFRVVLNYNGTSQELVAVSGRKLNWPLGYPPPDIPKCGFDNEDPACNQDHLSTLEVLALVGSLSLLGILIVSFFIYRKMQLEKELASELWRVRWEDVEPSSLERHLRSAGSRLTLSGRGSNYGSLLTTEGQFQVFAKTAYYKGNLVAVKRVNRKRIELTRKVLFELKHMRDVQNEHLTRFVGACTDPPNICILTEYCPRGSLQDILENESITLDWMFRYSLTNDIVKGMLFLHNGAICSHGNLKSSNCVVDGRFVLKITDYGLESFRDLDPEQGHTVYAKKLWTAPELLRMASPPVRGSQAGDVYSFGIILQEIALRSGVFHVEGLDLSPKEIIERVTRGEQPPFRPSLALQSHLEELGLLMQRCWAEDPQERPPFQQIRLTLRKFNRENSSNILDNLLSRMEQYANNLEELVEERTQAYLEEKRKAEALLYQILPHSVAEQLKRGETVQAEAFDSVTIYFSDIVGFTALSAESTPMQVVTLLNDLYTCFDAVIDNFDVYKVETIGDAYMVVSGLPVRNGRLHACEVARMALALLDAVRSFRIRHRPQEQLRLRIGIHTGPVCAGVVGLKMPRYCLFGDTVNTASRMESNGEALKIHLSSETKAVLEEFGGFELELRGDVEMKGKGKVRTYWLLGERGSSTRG

Potency, active:
COCc1cc2cc3c(cc2c2c(C(=O)OC)c(C(=O)OC)c(C(=O)OC(C)(C)C)n12)OCO3 3.35 µM

Potency, inactive:
CCCC[C@]12Cc3ccccc3[C@H](O1)c1c(cc(-c3ccccc3)oc1=O)O2, CCCCc1cc2c(cn1)=C(OC(=O)C1CCCC1)C(C)(OC(=O)CC)C(=O)C=2 (stereo not given), CCCCc1nc2c(c3c1C[C@H](C)OC3)CN(S(=O)(=O)CCCC)CC2, COC(=O)C1=C(C)N(CC#C[Si](C)(C)C)C(=O)N(C(C)=O)C1c1ccccc1 (stereo not given), CCN1C(=NCCc2cccs2)N[C@@H](CCc2ccccc2)[C@H](C(=O)NCCc2cccs2)[C@H]1C, CCCCCCCc1cc2ccccc2c2c(C(=O)OCC)c(C(=O)OCC)c(C(=O)OCC)n12, CC(CCC(=O)OC[C@H]1O[C@H](C#Cc2ccccc2)C=C[C@H]1Oc1ccc(C)cc1)=NOC[C@@H](O)[C@H]1O[C@@H]2OC(C)(C)O[C@H]2[C@@H]1O, CCN1C(=O)N(S(=O)(=O)C(F)(F)F)C(c2ccccc2)C(C(=O)OC)=C1C (stereo not given), C=C(CCN1C=C(C(=O)OCC)C(c2ccccc2)NC1=O)c1ccc(Cl)cc1 (stereo not given), COC(=O)c1ccc(CN2C(=O)[C@@]3(CC(C)=CC[C@@H](COc4ccccc4)O3)c3c(Br)cccc32)cc1, CCCNC(=O)OC[C@H]1O[C@H](CCON=C(C)CCC(=O)OC[C@H]2O[C@H](C#Cc3ccccc3)C=C[C@H]2Oc2ccc(C)cc2)C=C[C@H]1Oc1ccc(OC)cc1, C#CC[C@@]1(C(=O)OC)C=C[C@@H](C)[C@H](c2ccccc2Br)N1C(=O)C(F)(F)F, COC(=O)CCC(=O)OC1(C)C(=O)C=C2C=C(C3CC3)N(Cc3ccc(OC)cc3)C=C2C1=O (stereo not given), CCCNC(=O)N1C2=NC(C(=O)OC)=C(C(=O)OC)[C@@H]3N(C)c4ccc(OC)cc4[C@]23C[C@H]1C(=O)OC, C=C[C@H](C)[C@](C)(O)c1ccccc1, C=CCN1c2ccccc2[C@]23CCC(=O)N(CC4CC4)C2=NC(C(=O)OC)=C(C(=O)OC)[C@H]13, COC(=O)[C@H]1O[C@@H](c2cc(OC)c(C)c(OC)c2OCc2ccccc2)[C@H](C)[C@@H]2O[C@]12C, COC(=O)C1=C(C)C(=O)[C@]2(O)c3ccccc3N(C)[C@]12C, CC1=C[C@@H](COCc2ccccc2)O[C@@]2(C1)C(=O)Nc1cccc(Br)c12, COc1cc(C(CC2=CCCCC2)NC(=O)C(F)(F)F)cc(OC)c1OC (stereo not given), COC[C@@H](O)[C@H]1OCc2ccccc2[C@H]1C=Cc1ccccc1, COC(=O)C1=C(C(=O)OC)[C@@H]2N(C)c3ccccc3[C@@]23C[C@@H](C(=O)OC)N(C(=O)c2ccc(Br)cc2)C3=N1, CCOC(=O)CN1C(=O)NC(c2ccc(Br)cc2)C(C(C)=O)=C1C (stereo not given), C=C(C(C)=O)C(O)c1cccc(OC)c1 (stereo not given), C=CC[C@](C)(Nc1ccc(OC)cc1)C(=O)OCC, OC[C@H]1O[C@H](C#Cc2ccccc2)C=C[C@@H]1O, COC(=O)CCCC1=CC2=C(c3ccccc3)C(=O)C(C)(OC(=O)C3CCCC3)C(=O)C2=CN1CCN1CCOCC1 (stereo not given), COc1ccc2c(c1)O[C@@H](c1cccc(C(F)(F)F)c1)[C@H](OC(=O)NC1CCCC1)C2=O, CCN1C(=NCC(C)C)NC(c2cccc(F)c2)C(C(=O)OC)=C1C (stereo not given), CCOC(=O)CN1C(=O)NC(c2cccc(F)c2)C(C(C)=O)=C1C (stereo not given), CC(C)=CCCC(C)=CC=CC1=CC2(C)CC1(C)C(C=C(C)CCC=C(C)C)CC2=O (stereo not given), C#CCN1C(=O)[C@]2(OC[C@@H]3Cc4ccccc4[C@@H]3C=C2C)c2ccccc21, C[C@H]1CC[C@H]2C(=O)N(Cc3ccccc3)C[C@@H](O)CN2[C@H]1c1ccc(Br)cc1, O=C1[C@@H]2[C@H]3[C@H](O)[C@H](O)CC(=NOC[C@@H](O)COCc4ccco4)[C@@H]3CC[C@H]2C(=O)N1C[C@@H]1CCCO1, Cc1cc2c(c(=O)n1-c1ccccc1)[C@H]1O[C@](c3ccsc3)(Cc3ccccc31)O2, COC(=O)CC=C[C@@H](C)[C@H](OC)c1ccccc1Br, c1ccc(CCc2nc(-c3ccccc3)oc2Nc2ccc3ccccc3c2)cc1, CCN1C(=S)NC(c2cccc(F)c2)C(C(=O)OC)=C1C (stereo not given), CCC(=O)C[C@@H](NC(=O)OC)c1ccccc1
